PubChem BioAssay AID488969 (Vanderbilt High Throughput Screening Facility, 2010)
The full ranking holds about 110,000 compounds; the median of “z-score” is about -0.1, and the highest 2% start at about 2. The sample as a whole holds a higher share of the highest values than the screen did. Activity calls are given as the source filed them.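 The calls were made as follows: active = z-score in the third read window above 3 or below -3; inactive = the rest.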

The molecules below were run against Metabotropic glutamate receptor 8 (Rattus norvegicus) (UniProt P70579) (assay: mGluR8 Gi/Go-coupled signaling modulation – cell-based, rat, thallium flux, HTS, primary screen (AID 488969)). Conditions: HEK293 rat mGluR8, GIRK (G protein-gated inwardly rectifying potassium channel) thallium flux, FluoZin2; at 10 µM; stronger effect = higher value; submaximal glutamate (EC20) added with thallium.
Metabotropic glutamate receptor 8 (Rattus norvegicus), sequence (P70579 whole entry, looked up): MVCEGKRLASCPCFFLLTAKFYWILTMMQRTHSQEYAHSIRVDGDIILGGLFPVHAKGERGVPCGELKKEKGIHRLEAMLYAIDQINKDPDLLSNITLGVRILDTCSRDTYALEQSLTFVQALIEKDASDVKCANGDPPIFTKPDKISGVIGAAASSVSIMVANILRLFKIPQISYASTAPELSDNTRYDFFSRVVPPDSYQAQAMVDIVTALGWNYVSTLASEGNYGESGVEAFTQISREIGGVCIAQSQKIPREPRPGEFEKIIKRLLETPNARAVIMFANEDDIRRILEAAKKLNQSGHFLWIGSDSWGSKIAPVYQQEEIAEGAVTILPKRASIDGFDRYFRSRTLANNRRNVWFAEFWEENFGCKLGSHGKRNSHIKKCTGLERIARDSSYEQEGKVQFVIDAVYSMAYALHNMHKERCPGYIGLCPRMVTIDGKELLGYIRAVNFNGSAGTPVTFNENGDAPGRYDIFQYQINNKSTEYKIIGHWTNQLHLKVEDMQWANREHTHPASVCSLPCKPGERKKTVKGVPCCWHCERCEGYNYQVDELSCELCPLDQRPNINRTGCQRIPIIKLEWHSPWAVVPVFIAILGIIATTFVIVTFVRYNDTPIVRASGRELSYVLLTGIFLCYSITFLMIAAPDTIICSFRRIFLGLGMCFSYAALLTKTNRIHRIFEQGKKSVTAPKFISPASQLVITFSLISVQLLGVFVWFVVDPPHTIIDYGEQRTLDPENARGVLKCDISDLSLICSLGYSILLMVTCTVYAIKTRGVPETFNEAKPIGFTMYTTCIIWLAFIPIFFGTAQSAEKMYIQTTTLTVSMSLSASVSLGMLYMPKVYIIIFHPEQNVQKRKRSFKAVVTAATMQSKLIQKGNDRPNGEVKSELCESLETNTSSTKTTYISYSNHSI

**Q.** `COc1ccc(C(CCNC(C)c2ccccc2)c2ccc(F)cc2)cc1` (stereo not given) was tested. Which z-score did it give?
**A.** The z-score was 1.71.

**Q.** How did the z-score turn out when `Cc1ccc(C2NC(=O)NC(O)(C(F)(F)F)C2C(=O)c2cccs2)o1` (stereo not given) was run?
**A.** The z-score was -0.404.

**Q.** For `O=C(COC(=O)CCCSc1nc2ccccc2[nH]1)NC(=O)NC1CCCC1`, which z-score is on record?
**A.** The z-score was -0.664.

**Q.** Which z-score does the source give for `CCOC(=O)CN1NC2(CCC(C)CC2)NC1=S` (stereo not given) here?
**A.** The z-score was -0.408.

**Q.** How did the z-score turn out when `Cc1c(NC(=O)C(C)OC(=O)c2cccs2)c(=O)n(-c2ccccc2)n1C` (stereo not given) was run?
**A.** Its z-score is 0.0558.

**Q.** With `S=c1[nH]nc(-c2ccco2)n1/N=C/C=C/c1ccco1` as the molecule, how does the z-score read?
**A.** The z-score was -0.366.

**Q.** How did the z-score turn out when `CCN1C(=O)/C(=C2/Sc3ccc(OC)cc3N2C)SC1=Nc1ccc(C(C)=O)cc1` was run?
**A.** The z-score was -0.0997.

**Q.** How did the z-score turn out when `CC1(C)Cc2nc(NCCN3CCOCC3)c(C#N)cc2CO1` was run?
**A.** Its z-score is 7.19 (active).

**Q.** How did the z-score turn out when `C(=N\c1nccs1)/c1c[nH]c2ccccc12` was run?
**A.** The z-score was -0.861.

**Q.** With `CCN(CC)c1ccc2cc(C=O)c(=O)oc2c1` as the molecule, how does the z-score read?
**A.** The z-score was 17.6 (active).

**Q.** With `CC(NC(=O)Cc1cccs1)C(c1cccs1)N1CCOCC1` (stereo not given) as the molecule, how does the z-score read?
**A.** The z-score was -0.108.

**Q.** How did the z-score turn out when `CC(C)(C)c1ccc(C(=O)NC(=S)Nc2nc3c(s2)CCCC3)cc1` was run?
**A.** The z-score was 1.95.

**Q.** Which z-score does the source give for `O=C(CCNc1cc(Cl)cc(Cl)c1)c1cccs1` here?
**A.** Its z-score is 0.0113.

**Q.** For `CCC(c1c(C)[nH]oc1=O)c1c(C)[nH]oc1=O`, which z-score is on record?
**A.** Its z-score is 0.119.

**Q.** How did the z-score turn out when `CC1CCN(CCn2c(=S)[nH]c3ncccc3c2=O)CC1` was run?
**A.** Its z-score is 4.47 (active).

**Q.** Which z-score does the source give for `CCn1c2ccccc2c2cc(N)ccc21` here?
**A.** Its z-score is -0.216.

**Q.** With `c1ccc(CCNc2ncnc3c2cnn3-c2ccccc2)cc1` as the molecule, how does the z-score read?
**A.** Its z-score is -1.25.

**Q.** Which z-score does the source give for `Cc1ccc(C)c(N2CCN(S(=O)(=O)c3c(C)noc3/C=C/N(C)C)CC2)c1` here?
**A.** Its z-score is -0.559.

**Q.** `CCOC(=O)C(NC(=O)NCc1ccc(OC)cc1)(OCC)C(F)(F)F` (stereo not given) was tested. Which z-score did it give?
**A.** Its z-score is -0.306.

**Q.** Which z-score does the source give for `Cc1noc(C)c1CSc1ccccc1C(=O)Nc1nccs1` here?
**A.** The z-score was 0.618.

**Q.** For `Cc1nc2ccccc2nc1OCC(=O)N1CCN(c2ccccc2)CC1`, which z-score is on record?
**A.** Its z-score is -0.273.

**Q.** `Cc1ccc(C(=O)CNc2cccc(Cl)c2)cc1` was tested. Which z-score did it give?
**A.** Its z-score is -0.0331.

**Q.** With `O=C(Nc1ccc(Cl)cc1)NC1CCCCC1Cc1ccco1` (stereo not given) as the molecule, how does the z-score read?
**A.** The z-score was 7.39 (active).

**Q.** `CCCCC(=O)Nc1ncc2c(n1)CC(C)(C)CC2=O` was tested. Which z-score did it give?
**A.** The z-score was 6.64 (active).

**Q.** How did the z-score turn out when `CCC1CCCCN1S(=O)(=O)c1ccc(C(=O)Nc2nnc(-c3cccs3)o2)cc1` (stereo not given) was run?
**A.** Its z-score is 0.233.

**Q.** How did the z-score turn out when `N=C1/C(=C/c2cccs2)C(=O)N=C2SN=C(SCc3ccccc3)N12` was run?
**A.** Its z-score is 9.53 (active).

**Q.** Which z-score does the source give for `COCCNC(=O)c1cc(-c2ccc3c(c2)OCO3)on1` here?
**A.** The z-score was 0.152.

**Q.** `COc1ccc(C(=O)Nc2cc(OC)c(NC(=O)c3ccco3)cc2OC)cc1` was tested. Which z-score did it give?
**A.** Its z-score is -0.196.

**Q.** With `CC(C)NC(=S)NC(=O)/C=C/c1cccc2ccccc12` as the molecule, how does the z-score read?
**A.** The z-score was 0.214.

**Q.** How did the z-score turn out when `O=C(CNC(=S)NC(=O)c1cccs1)c1ccccc1` was run?
**A.** Its z-score is 6.19 (active).

**Q.** Which z-score does the source give for `COc1cccc(OC)c1OCCCCCc1c(C)n[nH]c1C` here?
**A.** The z-score was -0.231.

**Q.** How did the z-score turn out when `O=C(NCC1CCCO1)c1cccc(F)c1` (stereo not given) was run?
**A.** Its z-score is 0.371.

**Q.** `COC(=O)c1cc2oc(C)cc2n1CC(=O)Nc1cc(C)cc(C)c1` was tested. Which z-score did it give?
**A.** The z-score was -0.162.

**Q.** With `O=C(c1ccco1)N1CCN(S(=O)(=O)c2ccc3[nH]c(=O)oc3c2)CC1` as the molecule, how does the z-score read?
**A.** Its z-score is 0.249.

**Q.** With `C/C(CC(=O)Nc1cccc2c1CCCC2)=N\NC(=O)c1ccccc1N` as the molecule, how does the z-score read?
**A.** The z-score was 2.22.

**Q.** How did the z-score turn out when `Clc1ccc(-c2cc(-c3nnc4n3CCCCC4)c3ccccc3n2)cc1` was run?
**A.** Its z-score is 2.08.

**Q.** With `COCCn1c(=S)[nH]c2cc(C(=O)N3CCC(C(N)=O)(N4CCCCC4)CC3)ccc2c1=O` as the molecule, how does the z-score read?
**A.** The z-score was -0.286.

**Q.** Which z-score does the source give for `COC(=O)c1ccc2nc(Nc3nc4c(F)cc(F)cc4s3)sc2c1` here?
**A.** Its z-score is 1.56.

**Q.** With `COc1cc(C)nc(N(C)S(=O)(=O)c2ccccc2Cl)n1` as the molecule, how does the z-score read?
**A.** The z-score was -0.0755.

**Q.** For `O=C(N/N=C/c1ccc(O)cc1)/C(=C/c1ccccc1)CCO`, which z-score is on record?
**A.** The z-score was -0.0513.

**Q.** How did the z-score turn out when `Cc1ccsc1/C=N/n1c(-c2ccco2)n[nH]c1=S` was run?
**A.** The z-score was 0.377.

**Q.** With `Cc1ccc(NC(=O)CCn2cnc3cc(C)c(C)cc32)cc1` as the molecule, how does the z-score read?
**A.** Its z-score is -0.642.

**Q.** With `N#Cc1c(-n2cccc2/C=N/O)sc2c1CCCC2` as the molecule, how does the z-score read?
**A.** The z-score was -0.27.

**Q.** How did the z-score turn out when `O=C(O)C1CCCCC1C(=O)Nc1ccccc1Cl` (stereo not given) was run?
**A.** Its z-score is -0.189.

**Q.** For `O=C(C(=O)N1CCc2ccccc2C1)c1cn(CC(=O)N2CCCCC2)c2ccccc12`, which z-score is on record?
**A.** The z-score was -0.582.

**Q.** How did the z-score turn out when `Clc1ccc(/C=N/Nc2nn[nH]n2)cc1` was run?
**A.** Its z-score is -1.27.

**Q.** How did the z-score turn out when `CC(=O)c1ccc(Sc2ccc(C(C)=O)cc2)cc1` was run?
**A.** Its z-score is -0.316.

**Q.** Which z-score does the source give for `Cc1cnc(NC(=O)CSc2ncn(-c3ccccc3)n2)s1` here?
**A.** The z-score was -0.143.

**Q.** For `Cc1ccc(-c2cnc(NC(=O)CCC(=O)N3CCCCC3)n2C)cc1`, which z-score is on record?
**A.** Its z-score is 4.3 (active).

**Q.** For `C=C(C)CNC(=S)Nc1nc2c(cc1C(=O)OCC)CCCC2`, which z-score is on record?
**A.** The z-score was 3.56 (active).

**Q.** How did the z-score turn out when `Cc1noc(/C=C/N(C)C)c1S(=O)(=O)N1CCCC(C(=O)NC2CCCCC2)C1` (stereo not given) was run?
**A.** Its z-score is -0.19.

**Q.** For `CCCNC(=O)C1CNc2ccccc2O1` (stereo not given), which z-score is on record?
**A.** Its z-score is -0.2.

**Q.** How did the z-score turn out when `Cc1cccc(C(=O)NC(=S)NNC(=O)Cc2ccccc2)c1` was run?
**A.** The z-score was 1.8.

**Q.** For `CCCCn1c(=O)[nH]c(=O)c2c1ncn2Cc1ccco1`, which z-score is on record?
**A.** Its z-score is -0.249.

**Q.** Which z-score does the source give for `Cc1ccc(-c2noc(CCC(=O)NC3CCN(Cc4ccccc4)CC3)n2)cc1` here?
**A.** Its z-score is 2.02.

**Q.** `CCn1cc(C(=O)O)c(=O)c2cc(F)c(N/N=C/c3ccccc3)cc21` was tested. Which z-score did it give?
**A.** Its z-score is -0.559.

**Q.** How did the z-score turn out when `Cc1ccc(S(=O)(=O)N2CCN(C(=O)CN3C(=O)NC4(CCOc5ccccc54)C3=O)CC2)cc1` (stereo not given) was run?
**A.** The z-score was 0.106.

**Q.** Which z-score does the source give for `CCOC(=O)CC(=O)Nc1ccc(C)cc1` here?
**A.** Its z-score is -0.33.

**Q.** `Cc1ccc(-n2ncc3c(SCc4cccc(C)c4)ncnc32)cc1` was tested. Which z-score did it give?
**A.** The z-score was 2.66.

**Q.** `Cc1ccc(-n2nnnc2-c2ccco2)cc1` was tested. Which z-score did it give?
**A.** Its z-score is -0.111.

**Q.** For `COc1cccc(-c2nnc(NC(=O)c3ccc(S(=O)(=O)N(CC(C)C)CC(C)C)cc3)o2)c1`, which z-score is on record?
**A.** The z-score was -0.14.

**Q.** For `CN(C)S(=O)(=O)c1ccc(NC(=O)/C=C/c2ccccc2Cl)cc1`, which z-score is on record?
**A.** The z-score was -0.0315.

**Q.** `Cc1ccc(NC(=O)CCC(=O)NNC(=O)COc2ccccc2)c(C)c1` was tested. Which z-score did it give?
**A.** The z-score was -0.385.

**Q.** `CCOc1ccc(-c2nc(-c3ccccc3)no2)cc1OCC` was tested. Which z-score did it give?
**A.** Its z-score is 1.62.

**Q.** Which z-score does the source give for `CS(=O)(=O)Nc1ccc(C(=O)NCCC2=CCCCC2)cc1` here?
**A.** The z-score was 1.28.

**Q.** With `Cc1ccc(NC(=O)c2ccc3nc[nH]c3c2)cc1C` as the molecule, how does the z-score read?
**A.** Its z-score is 0.551.

**Q.** For `Cc1cc2c(C)nc3ccccc3c2o1`, which z-score is on record?
**A.** Its z-score is -0.371.

**Q.** For `N#Cc1c(N2CCN(C(=O)c3ccccc3)CC2)nc(-c2ccccc2)c2c1CCCC2`, which z-score is on record?
**A.** The z-score was 2.92.

**Q.** With `COc1ccc(N(CC(=O)Nc2nccs2)S(=O)(=O)c2c(C)nn(C)c2C)cc1` as the molecule, how does the z-score read?
**A.** Its z-score is 0.0495.

**Q.** How did the z-score turn out when `Cn1nnnc1SCC(=O)Nc1ccccc1C(=O)NCc1ccccc1` was run?
**A.** The z-score was 0.00964.

**Q.** For `COc1ccc(NC(=O)C(=O)NNC(=O)c2cccs2)cc1`, which z-score is on record?
**A.** Its z-score is 7.11 (active).

**Q.** `CC(C)(C)c1ccccc1OCCN1CCCC1` was tested. Which z-score did it give?
**A.** Its z-score is -0.516.

**Q.** For `Cc1cc(C)cc(NS(=O)(=O)c2ccc(NC(=S)NC(=O)c3ccc(Br)o3)cc2)c1`, which z-score is on record?
**A.** Its z-score is 2.18.

**Q.** `CC(C)NCCCOc1ccc(C(C)(C)c2ccccc2)cc1` was tested. Which z-score did it give?
**A.** The z-score was 0.192.

**Q.** Which z-score does the source give for `COc1ccc(CSCC(=O)N/N=C/c2ccccc2OCc2ccccc2)cc1` here?
**A.** Its z-score is 1.27.
